Data as given in the supplement of paper PMC10720658.
± gives the standard deviation of the averaged measurements.

What follows are compounds tested on AEK1 (Tb927.3.2440) (assay: percent reduction in TR-FRET probe signal relative to DMSO control; higher = stronger displacement of ATP-site probe (binding)). Settings: 1 µM; incubation time 1 h.

SMILES | percent reduction in TR-FRET probe signal [%]
CC(=O)Nc1nc(C)c(-c2ccc(Cl)c(S(=O)(=O)NCCO)c2)s1 | -6.5 ± 15
O=c1cc(N2CCOCC2)oc2c(-c3ccccc3)cccc12 | -4.66 ± 9.2
CCN(CCO)CCCOc1ccc2c(Nc3cc(CC(=O)Nc4cccc(F)c4)n[nH]3)ncnc2c1 [Barasertib (AZD1152-HQPA)] | -5.79 ± 4.7
COc1cc(Nc2ncc(F)c(Nc3ccc4c(n3)NC(=O)C(C)(C)O4)n2)cc(OC)c1OC [R406 (free base)] | 87.4 ± 6
C=CC(=O)Nc1ccc2ncnc(Nc3ccc(OCc4cccc(F)c4)c(Cl)c3)c2c1.Cc1ccc(S(=O)(=O)O)cc1 | 4.49 ± 7.8
C[C@@]1(C(=O)Nc2ccc(F)nc2)CCCN1c1nc(Nc2cc(C3CC3)[nH]n2)c2cccn2n1 | 23.1 ± 8.1
CC(C)n1nc(-c2cc3cc(O)ccc3[nH]2)c2c(N)ncnc21 | 5.23 ± 4.5
CC(C)(O)CNc1ncc(-c2ccnc(Nc3ccnc(Cl)c3)n2)c(CC2CC2)n1 | 4.25 ± 12
CC(C)n1nc(-c2ccc3oc(N)nc3c2)c2c(N)ncnc21 | -2.53 ± 6.7
O=C(O)c1ccc(-c2c[nH]c3ncc(-c4ccccc4)cc23)cc1C1CCCC1 | -2.47 ± 9.6
COc1cccc(-c2cc(=O)c3ccccc3o2)c1N | -1.76 ± 8
COc1ccc2c(c1)c(C1=C(c3c[nH]c4ccccc34)C(=O)NC1=O)cn2CCCN(C)C | 4.65 ± 14
O=c1c(-c2ccc(O)cc2)coc2cc(O)cc(O)c12 [Genistein] | 23.3 ± 20
CN1CCN(S(=O)(=O)c2ccc(-c3cnc(N)c(C(=O)Nc4cccnc4)n3)cc2)CC1 | -4.29 ± 6.5
COc1ccc(-c2cc3c(C)nc(N)nc3n([C@H]3CC[C@H](OCCO)CC3)c2=O)cn1 | -8.41 ± 7.5
COc1ccccc1-c1cc(Nc2cccc(CS(N)(=O)=O)c2)ncn1 | -8.94 ± 6.4
Cc1ccc(C(=O)Nc2ccc(CN3CCN(C)CC3)c(C(F)(F)F)c2)cc1C#Cc1cnc2cccnn12 | 0.933 ± 14
CN(C)CCOc1ccc(-c2nc(-c3ccncc3)c(-c3ccc4c(c3)CC/C4=N\O)[nH]2)cc1 | 3.05 ± 12
CO[C@H]1C[C@@H]2CC[C@@H](C)[C@@](O)(O2)C(=O)C(=O)N2CCCC[C@H]2C(=O)O[C@H]([C@H](C)C[C@@H]2CC[C@@H](OP(C)(C)=O)[C@H](OC)C2)CC(=O)[C@H](C)/C=C(\C)[C@@H](O)[C@@H](OC)C(=O)[C@H](C)C[C@H](C)/C=C/C=C/C=C/1C [Ridaforolimus (Deforolimus, MK-8669)] | 1.74 ± 22
COC(=O)c1ccc2c(c1)NC(=O)/C2=C(\Nc1ccc(N(C)C(=O)CN2CCN(C)CC2)cc1)c1ccccc1 [Nintedanib (BIBF 1120)] | 9.58 ± 14
CNC(=O)c1ccccc1Nc1nc(Nc2ccc(N3CCOCC3)cc2OC)ncc1Cl | 25.1 ± 15
CS(=O)(=O)O.O=C(Nc1cccc(Cl)c1)Nc1ncc(CCNc2ncnc3ccsc23)s1 [SNS-314 Mesylate] | 0.813 ± 5
C#Cc1cccc(Nc2ncnc3cc(OC)c(OCCCCCCC(=O)NO)cc23)c1 | -2.76 ± 13
CC(C)(C)n1nc(-c2ccc(Cl)cc2)c2c(N)ncnc21 | -1.96 ± 9.6
